# ALOX12 inhib: 12-hLO (ALOX12) enzyme inhibition | P18054 | purified 12-hLO, xylenol orange hydroperoxide absorbance | Potency, µM (series often up to 57.1 µM), without a hit: top-dose activity change, negative = inhibition, hits mostly inhibitors | AID 1452 | hit rate 0.12% among 150,000; further: potency means the concentration at half of the fitted maximal effect; nearly all actives have a fitted effect of over 55% in size
#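 Hydroperoxide output read as Fe(III)-xylenol orange absorbance, 573-to-405 nm ratio, after 30 min reaction with 40 uM arachidonic acid. Enzyme: 150 nM purified human 12hLO, 15 min compound preincubation; 25 mM Hepes pH 7.0, room temperature.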
# PNC assembly inh: perinucleolar compartment assembly inhibition | hit rate 3.1% among 140,000 | activity change (PNC), negative = inhibition, % at 10 µM | PC3M PTB-GFP, PNC prevalence imaging, 16 h; active compounds read low;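 active means readout at or below -70, meaning at least 70% loss of cells showing the perinucleolar compartment, a nuclear body marking cancer cells; inconclusive means readout between -30 and a set limit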;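 further: plate controls were DMSO wells for no effect and camptothecin positive control wells for full effect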
#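 Read-out is percentage of cells bearing a perinucleolar compartment, from automated 20x imaging of fixed, Hoechst-stained PC3M PTB-GFP cells. Cells were seeded 4 h, then exposed 16 h to compound (23 nl of library stock) in duplicate plates.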
# ALOX15B inhib: 15-hLO-2 (ALOX15B) enzyme inhibition; O15296; purified 15hLO-2, xylenol orange hydroperoxide absorbance; Potency, µM (highest dose often 57.1 µM), for the others: at the highest dose activity change, negative = inhibition, most hits filed as inhibitors; hit rate 0.56% among 110,000; AID 881; further: potency means the concentration at half of the fitted maximal effect; nearly all actives have a fitted effect of over 60% in size
# Target sequence (O15296 whole entry, looked up): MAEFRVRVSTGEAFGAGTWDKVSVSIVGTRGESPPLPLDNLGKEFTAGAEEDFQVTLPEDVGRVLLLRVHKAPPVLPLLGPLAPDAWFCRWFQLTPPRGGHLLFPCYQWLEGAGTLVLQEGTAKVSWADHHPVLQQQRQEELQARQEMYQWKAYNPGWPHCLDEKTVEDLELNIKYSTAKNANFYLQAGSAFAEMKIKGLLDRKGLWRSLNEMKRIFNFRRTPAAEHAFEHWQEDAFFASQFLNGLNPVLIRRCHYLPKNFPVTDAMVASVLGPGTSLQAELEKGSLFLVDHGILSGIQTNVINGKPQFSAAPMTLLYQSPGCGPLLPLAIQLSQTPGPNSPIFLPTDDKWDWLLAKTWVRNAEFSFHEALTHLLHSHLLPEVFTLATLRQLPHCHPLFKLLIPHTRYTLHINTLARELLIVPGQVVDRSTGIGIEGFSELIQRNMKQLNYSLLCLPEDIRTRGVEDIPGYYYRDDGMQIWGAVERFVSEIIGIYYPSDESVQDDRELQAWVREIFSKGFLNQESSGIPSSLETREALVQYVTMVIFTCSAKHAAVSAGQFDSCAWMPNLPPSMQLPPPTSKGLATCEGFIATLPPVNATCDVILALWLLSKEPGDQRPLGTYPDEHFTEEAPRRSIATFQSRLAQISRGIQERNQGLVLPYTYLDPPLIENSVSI
#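 Read-out: hydroperoxide product oxidises ferrous iron, measured as xylenol orange complex via the 573-to-405 nm absorbance ratio after 30 min. Reaction: 50 nM enzyme, 15 min compound preincubation, 45 uM arachidonic acid, 90 min RT, Hepes pH 7.5 with Triton X-100.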
# * = called active by the depositor; ? = inconclusive; . = not tested or not shown; [ ] = another dose, or the depositor's remark. A selection: hits, their analogues and other compounds. The true share with any hit is near 3.1%. Unless noted, the call rests on the fitted dose curve; in most records, active means well fitted curve in the direction sought with a large enough effect; inconclusive means small, poorly fitted or top-dose-only effect, or another doubt; inactive means no such curve, though single readings can be large; an effect the other way counts as inactive or inconclusive. Unless noted, on the % scale 0 is the no-effect control and ±100 the full control effect.
SMILES,ALOX12 inhib,PNC assembly inh,ALOX15B inhib
Cc1[nH]c(N)nc(=S)c1CCC(=O)O,-1%[11.4 µM],.,4%[11.4 µM]
CC[n+]1c(/C=C2\C=C(C)CC(C)C2)sc2ccccc21 (centres undefined),-27%,?,?
c1ccc(C(c2ccccc2)N2CC[C@@]3(CCCNC3)C2)cc1,4%,.,44%
Nc1nc2c(ncn2C2CC(O)C(CO)O2)c(=O)[nH]1 (centres undefined),3%,.,-1%
C=CCN(CC=C)S(=O)(=O)c1ccc(NC(=O)COc2ccccc2OC)cc1,-3%,-88*,.
O=C(COc1ccccc1)Nc1ccccc1NS(=O)(=O)c1cccs1,2%,-100*,.
Cc1cnc(CNc2ccnc(-c3cccnc3)n2)cn1,.,.,-11%
Cc1cnc(CNc2ncnc3ccc(-c4c(C)noc4C)cc23)cn1,.,.,-16%
Cn1cc([N+](=O)[O-])c(C(=O)Nc2cc(Oc3ccccc3)cc([N+](=O)[O-])c2)n1,-2%,-125*,.
CC(=O)Nc1nc2ccccc2n1CCOc1ccccc1,-3%,0,6%
CC(=O)c1c(N2CCOCC2)nc(=O)n(-c2ccccc2)c1C,5%,-80*,5%
COc1cc(C(=O)/C=C/Nc2ccc(NC(C)=O)cc2)cc(OC)c1OC,0%,-95*,.
COc1ccc2c(CC(=O)Nc3ccc(OC)c(NS(=O)(=O)c4ccc(F)cc4)c3)coc2c1,5%,-127*,-2%
O=C(O)CN=C1NC2(CCCCC2)Cc2ccccc21,4%,-100*,.
Cc1c(NC(=O)C(C)OC(=O)c2sc3ccccc3c2Cl)c(=O)n(-c2ccccc2)n1C (centres undefined),-2%,-116*,.
CN(C)c1nc(OCCNC(=O)Nc2ccccc2)nc(N(C)C)n1,0%,-3,-7%
CC(C)C(=O)Cc1ccc2ccccc2n1,-4%[11.4 µM],.,-8%[11.4 µM]
CC#CCN1c2ccccc2[C@]23C[C@@H](C(=O)OC)N(S(=O)(=O)c4ccc(Br)cc4)C2=NC(C(=O)OC)=C(C(=O)OC)[C@H]13,-2%[11.4 µM],.,.
CCN(CC)c1ccc(NC(=O)c2cccc(OC)c2)c(C)c1,3%,?,5%
N/C(=N\OC(=O)c1ccc(Cl)c(Cl)c1)c1cccnc1,-4%,37,3%
CN1CCN(c2ncc3nc(-c4ccccc4)c(=O)n(-c4ccccc4)c3n2)CC1,-3%,.,25%
CCOC(=O)c1cc2c(nc1NC(=S)Nc1ccccc1)CC(C)(C)OC2,-4%,-82*,.
Cc1nc2cnc(Oc3ccccc3)nc2n(C2CC2)c1=O,.,.,-9%
O=C(CSc1nc2ccccc2o1)Nc1cc(C(F)(F)F)ccc1N1CCOCC1,-4%,26,-1%
COc1ccc(-n2c(=O)cnc3cnc(N4CCNCC4)nc32)cc1,3%,.,-2%
SMILES,ALOX12 inhib,PNC assembly inh,ALOX15B inhib
CN(C)c1ncc2nc(CCc3ccccc3)c(=O)n(C[C@H]3CCCO3)c2n1,2%,.,0%
COC(=O)[C@]1(C)CCC[C@]2(C)c3ccc(C(C)C)cc3C(=O)CC12 (some centres undefined),-12%,.,6%
COC(=O)[C@](C)(N)Cc1ccc(O)cc1,-4%,.,-8%
COc1ccccc1CNc1ccnc(-c2ccccc2C(F)(F)F)n1,0%,.,22%
COCCn1c(SCC(=O)Nc2nc(C)c(Cl)cc2Cl)nc2ccccc21,-9%,-24,6%
CC[C@@]1([C@@H]2O[C@@H]([C@H]3O[C@@](O)(CO)[C@H](C)C[C@@H]3C)C[C@@H]2C)CC[C@H]([C@]2(C)CC[C@]3(C[C@H](O)[C@@H](C)[C@@H]([C@@H](C)[C@@H](OC)C(C)C(=O)O)O3)O2)O1 (some centres undefined),0%[0.00818 µM],.,-4%[0.0915 µM]
CS(=O)(=O)Nc1cccc(-c2ccc3ncnc(NC4CC4)c3c2)c1,.,.,2%
N#Cc1ccc(CN2CCC3(CC2)CCN(C(=O)c2csnn2)CC3)cc1,0%,.,0%
CNS(=O)(=O)c1ccccc1C(=N)c1ccccc1,-1%[11.4 µM],.,0%[11.4 µM]
COc1cc2c(cc1OC)[C@@H]1C(=O)c3ccc4c(c3O[C@@H]1CO2)C=CC(C)(C)O4,-7%,.,7%
O=C(O)/C=C/C(=O)Nc1ccccc1C(=O)Nc1ccccc1,-2%,-25,-5%
COc1cc2c(cc1NC(=O)CSc1ccc(C)cc1)oc1ccccc12,-6%,28,-12%
Cc1ccc(-c2cc(-c3ccc(Cl)cc3)c(C#N)c(N)n2)o1,11µM*,-23,6.3µM*
CC1(C)CC(=O)C(Sc2ccccc2[N+](=O)[O-])=C(O)C1,-6%,-83*,.
COc1cc(C)nc(N2CCCC(C(=O)Nc3cccc(Cl)c3C)C2)n1 (centres undefined),-5%,-124*,4%
O=C(c1ccccc1)c1sc(N2CCCCCC2)nc1-c1ccccc1,2%,-17,10%
Cc1ccc2c(c1)c(C)cc[n+]2Cc1ccccc1,-1%,-30,.
CCCC[C@H]1C[C@@H]1[C@@H]1N(C(C)=O)[C@H](c2cccc(OC)c2)CC12CC2,-6%,.,13%
CCOc1ccc(CNC(=O)C(CC)n2nc(C)n3c(cc4occc43)c2=O)cc1OC (centres undefined),-5%,-89*,-4%
Cc1cnc(CNc2ncncc2-c2cccnc2)cn1,.,.,-14%
CC1=CC(c2ccccc2)n2nc(N3C(=O)c4ccccc4C3=O)nc2N1 (centres undefined),-3%,-5,-7%
CN(C)CCCN=C(N)N,3%[11.4 µM],.,-8%[11.4 µM]
C=CCNC(=O)COc1ccc(Br)cc1Cl,-2%,-114*,2%
CC(=O)Oc1cccc(C)c1,0%[0.00818 µM],.,-3%[0.0915 µM]
COc1ccc2[nH]cc(CCNc3cc(-c4ccccc4C(F)(F)F)ncn3)c2c1,-12%,.,-27%
SMILES,ALOX12 inhib,PNC assembly inh,ALOX15B inhib
COC1C=CO[C@@]2(C)Oc3c(C)c(O)c4c(O)c(c(C=NN5CCN(C)CC5)c(O)c4c3C2=O)NC(=O)/C(C)=C\C=CC(C)C(O)[C@@H](C)C(O)C(C)[C@H](OC(C)=O)C1C (some centres undefined),-26%,.,20µM*
O=C(NC1CS(=O)(=O)CC1NCc1ccco1)c1ccccc1 (centres undefined),4%,-96*,-2%
Cc1ccc(-c2ccc(/C=C3\C(=O)ON=C3c3ccccc3)o2)c([N+](=O)[O-])c1,-8%,26,4µM*
CS(=O)(=O)N1CCC[C@@]2(CCN(C(c3ccccc3)c3ccccc3)C2)C1,2%,.,33%
Cn1c(Cc2csc(N)n2)nnc1SCC(=O)NCc1ccccc1,-1%,-92*,0%[2.29 µM]
Cc1cccc(NC(=O)CSc2nnc([C@@H]3CCCN3C(=O)OC(C)(C)C)o2)c1C,-9%,5,0%
Cc1nc(NC(=O)c2cccnc2)ccc1Br,-2%,?,7%
Cc1ccccc1-c1cncnc1Nc1ccc(F)cc1,-3%,.,27%
CC1=C/C(=C\c2ccc(Br)o2)C(=O)O1,-1%,?,.
CC/C=C\C/C=C\C/C=C\C/C=C\C/C=C\C/C=C\CCC(=O)NCC(=O)O,-3%,.,.
O=C1N=C(N2CCOCC2)SC1=C1CCCCC1,4%,-16,-3%
COC(=O)CSc1nnc(C)n1-c1ccc(C)cc1,2%,-19,-8%
CC(C)OC(=O)c1sc2nc(-c3ccccc3)ccc2c1N,-11%,-100*,-7%
S=C(NCCc1ccc(Cl)cc1)Nc1ccc(Cl)cc1Cl,11µM*,-14,.
CN(C)CCNc1nc2c(c(=O)n(C)c(=O)n2C)n1C,-5%[11.4 µM],.,-5%[11.4 µM]
CCCn1c(C(O)c2ccc3c(c2)OCO3)nc2ccccc21 (centres undefined),-16%,-100*,25%
CCOC(=O)c1ccc(NCC(O)COc2ccccc2)cc1 (centres undefined),-3%,-119*,.
CS(=O)(=O)Nc1cccc(-c2cncnc2NCc2cccnc2)c1,.,.,-6%
O=C(Nc1ccccc1)NC1(C(=O)NCc2cccs2)CCCCC1,3%,-96*,-3%[11.4 µM]
O=C1CC(c2ccco2)CC(O)=C1C=NCCN1CCN(C(=O)Nc2ccc(Cl)cc2)CC1 (centres undefined),1%,-99*,.

# Screens: PubChem, National Center for Advancing Translational Sciences (NCATS)
